From PubChem BioAssay
Values joined by “and” are separate entries in the source; they are usually repeats but may differ in a detail not shown here. Equal entries are not always repeated. For some of these results: Results with a measured potency or affinity are listed apart. Some compounds were tested as several samples or in several runs, with calls that do not always agree. Active and inactive are the calls of the source. Unless noted, how the calls were made is not given here.

Key:
[1] = antimalarial activity against Dd2 strain (AID 2302;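 active means growth inhibition above 50% at the single 2 µM test dose, taken to imply half-maximal potency below 2 µM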;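 further: 0% = DMSO untreated growth and 100% = chloroquine plus artemisinin killed control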); details: P. falciparum Dd2 in RBCs, LDH growth readout, 72 h; at 2 µM; stronger effect = higher value
[2] = HepG2 cytotoxicity, primary screen, cytotoxicity control for P. falciparum antimalarial project, cell-based, ATP luminescence (AID 2303;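 active means inhibition above 50%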;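 further: 0% = DMSO wells and 100% = digitonin-killed cells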); details: HepG2 viability, 24-48 h, at 10 µM, stronger effect = higher value
[3] = molecular target: L-lactate dehydrogenase (Plasmodium falciparum (isolate CDC / Honduras)) (UniProt Q27743); test: PfLDH activity inhibition – cell lysate, 3D7 strain, counter-screen for P. falciparum growth inhibition project (AID 2304);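 further: 0% = vehicle and 100% = reference inhibitor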; details: P. falciparum 3D7 crude extract, LDH APAD/NBT absorbance; at 2 µM; stronger effect = higher value
L-lactate dehydrogenase (Plasmodium falciparum (isolate CDC / Honduras)), sequence (Q27743 whole entry, looked up): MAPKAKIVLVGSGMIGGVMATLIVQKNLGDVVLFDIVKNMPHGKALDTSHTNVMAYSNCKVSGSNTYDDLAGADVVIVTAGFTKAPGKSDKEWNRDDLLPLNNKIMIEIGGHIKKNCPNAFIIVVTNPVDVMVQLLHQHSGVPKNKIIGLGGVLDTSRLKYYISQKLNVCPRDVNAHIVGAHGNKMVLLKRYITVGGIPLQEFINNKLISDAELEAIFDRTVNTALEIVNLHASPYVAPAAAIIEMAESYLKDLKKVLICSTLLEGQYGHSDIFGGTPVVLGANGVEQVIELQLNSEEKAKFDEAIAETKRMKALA

[4] = inhibition of 3D7 malaria parasite growth – strain 3D7 (AID 2306);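 further: 0% = DMSO wells and 100% = chloroquine plus artemisinin control wells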; details: P. falciparum 3D7 erythrocytic growth, LDH absorbance, 72 h; at 2 µM; stronger effect = higher value
[5] = molecular target: Calcium-dependent protein kinase 1 (Plasmodium falciparum (isolate 3D7)) (UniProt P62344); test: PfCDPK1 kinase inhibitors, biochemical, TCAMS library (AID 1159585; cut-off not given, nearly all actives have IC50 up to about 0.98 µM;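 further: inhibitors leave more ATP so luminescence rises with inhibition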); details: recombinant PfCDPK1, Kinase-Glo ATP depletion luminescence
Calcium-dependent protein kinase 1 (Plasmodium falciparum (isolate 3D7)), sequence (P62344 whole entry, looked up): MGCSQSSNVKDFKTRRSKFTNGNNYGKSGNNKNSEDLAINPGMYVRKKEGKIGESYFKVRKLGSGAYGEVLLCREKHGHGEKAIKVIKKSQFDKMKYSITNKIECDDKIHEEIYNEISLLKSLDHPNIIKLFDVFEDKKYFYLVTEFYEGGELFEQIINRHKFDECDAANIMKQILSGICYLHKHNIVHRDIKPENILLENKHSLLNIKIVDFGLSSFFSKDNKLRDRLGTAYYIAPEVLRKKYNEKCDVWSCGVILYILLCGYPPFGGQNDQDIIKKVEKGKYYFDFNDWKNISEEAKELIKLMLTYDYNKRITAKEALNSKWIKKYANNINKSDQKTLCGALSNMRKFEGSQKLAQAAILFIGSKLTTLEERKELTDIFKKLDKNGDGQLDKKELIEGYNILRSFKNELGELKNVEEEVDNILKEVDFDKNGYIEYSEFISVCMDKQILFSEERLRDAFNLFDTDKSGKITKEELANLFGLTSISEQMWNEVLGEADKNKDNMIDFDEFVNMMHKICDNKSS

[6] = molecular target: Plasmodium falciparum protein kinase 6 (PK6, PF3D7_1337100) (UniProt Q8IDW1); test: PfPK6 kinase inhibitors, biochemical, TCAMS library (AID 1159586); details: recombinant PfPK6, Kinase-Glo ATP depletion luminescence
Plasmodium falciparum protein kinase 6 (PK6, PF3D7_1337100), sequence (Q8IDW1 1-305): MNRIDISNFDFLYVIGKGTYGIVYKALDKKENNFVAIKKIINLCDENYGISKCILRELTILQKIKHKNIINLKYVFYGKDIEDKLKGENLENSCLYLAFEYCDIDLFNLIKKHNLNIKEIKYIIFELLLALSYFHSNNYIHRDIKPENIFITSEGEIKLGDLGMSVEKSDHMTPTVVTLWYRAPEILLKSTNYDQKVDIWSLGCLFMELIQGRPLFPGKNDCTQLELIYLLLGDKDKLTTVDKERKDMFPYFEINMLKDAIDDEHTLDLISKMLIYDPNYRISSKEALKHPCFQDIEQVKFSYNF

[7] = molecular target: Protein kinase 7 (PK7), Plasmodium falciparum 3D7 (PF3D7_0213400) (UniProt Q7YTF7); test: inhibition of Plasmodium PK7 catalytic activity – biochemical, TCAMS antimalarial set, Kinase-Glo luminescence (AID 1159587); details: recombinant PfPK7, Kinase-Glo ATP depletion luminescence
Protein kinase 7 (PK7), Plasmodium falciparum 3D7 (PF3D7_0213400), sequence (Q7YTF7 1-343): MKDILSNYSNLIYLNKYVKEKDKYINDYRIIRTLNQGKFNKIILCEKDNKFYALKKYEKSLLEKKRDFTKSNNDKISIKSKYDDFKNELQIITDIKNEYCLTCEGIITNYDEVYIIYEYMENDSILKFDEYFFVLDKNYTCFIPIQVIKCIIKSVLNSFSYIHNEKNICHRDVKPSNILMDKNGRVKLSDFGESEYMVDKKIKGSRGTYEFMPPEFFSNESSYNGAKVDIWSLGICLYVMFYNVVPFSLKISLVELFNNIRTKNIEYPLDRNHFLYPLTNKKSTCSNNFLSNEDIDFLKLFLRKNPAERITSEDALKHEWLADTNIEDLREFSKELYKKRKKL

[8] = molecular target: Calcium-dependent protein kinase 4 (Plasmodium falciparum (isolate 3D7)) (UniProt Q8IBS5); test: PfCDPK4 kinase inhibitors, biochemical, TCAMS library (AID 1159588; cut-off not given, nearly all actives have IC50 up to about 0.91 µM); details: recombinant PfCDPK4, Kinase-Glo ATP depletion luminescence
Calcium-dependent protein kinase 4 (Plasmodium falciparum (isolate 3D7)), sequence (Q8IBS5 whole entry, looked up): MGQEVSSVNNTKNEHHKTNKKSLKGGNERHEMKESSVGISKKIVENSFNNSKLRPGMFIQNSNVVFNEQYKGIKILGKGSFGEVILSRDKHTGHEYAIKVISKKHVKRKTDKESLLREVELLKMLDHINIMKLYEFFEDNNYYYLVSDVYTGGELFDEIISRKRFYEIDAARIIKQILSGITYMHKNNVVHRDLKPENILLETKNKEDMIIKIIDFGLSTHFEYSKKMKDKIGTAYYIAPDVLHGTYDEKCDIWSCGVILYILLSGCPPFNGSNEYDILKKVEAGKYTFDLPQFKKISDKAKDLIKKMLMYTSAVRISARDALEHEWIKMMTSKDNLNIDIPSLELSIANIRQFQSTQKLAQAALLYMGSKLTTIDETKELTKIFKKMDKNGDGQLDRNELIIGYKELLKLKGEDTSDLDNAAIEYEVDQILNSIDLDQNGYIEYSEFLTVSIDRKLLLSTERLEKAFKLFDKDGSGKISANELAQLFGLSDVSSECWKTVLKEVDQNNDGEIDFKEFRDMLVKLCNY

CC[C@H]1C[N+]2([O-])CC[C@@H]1C[C@H]2[C@H](O)c1cc(-c2ccccc2)nc2ccc(OC)cc12
inactive: inhibition [2] -11% | inhibition [3] 0% | outcome [5] | outcome [6] | outcome [7] | outcome [8]
active: growth inhibition [1] 97% | growth inhibition [4] 99%

CCCCn1c(C)c(C(=O)OCC)c2cc(OC(C)=O)c(Br)cc21
active: growth inhibition [1] 79% | growth inhibition [4] 98%
inactive: inhibition [2] -8% | inhibition [3] -1% | outcome [5] | outcome [6] | outcome [7] | outcome [8]

Cn1cc(CN2CCC(CCOC(c3ccccc3)c3ccccc3)CC2)cn1
active: growth inhibition [1] 100% | growth inhibition [4] 99%
inactive: inhibition [2] 27% | inhibition [3] -5% | outcome [5] | outcome [6] | outcome [7] | outcome [8]

COC(=O)c1ccc(CC(C)NCC(O)c2cccc(Oc3cccc(C(F)(F)F)c3)c2)cc1 (centres undefined)
inactive: inhibition [2] 19% | inhibition [3] 2% | outcome [5] | outcome [6] | outcome [7] | outcome [8]
active: growth inhibition [1] 73% | growth inhibition [4] 91%

O=C(/C=C/c1cc(C(F)(F)F)ccc1F)NC1CCC(CN2CCC(c3c[nH]c4ccccc34)CC2)CC1 (centres undefined)
active: growth inhibition [1] 66% | growth inhibition [4] 101%
inactive: inhibition [2] 5% | inhibition [3] -5% | outcome [5] | outcome [6] | outcome [7] | outcome [8]

O=C(/C=C/c1ccc(Cl)cc1)NC1CCC(CN2CCC(c3c[nH]c4ccccc34)CC2)CC1 (centres undefined)
inactive: inhibition [2] 39% and 40% | inhibition [3] -6% and 4% | outcome [5] | outcome [6] | outcome [7] | outcome [8]
active: growth inhibition [1] 67% and 90% | growth inhibition [4] 99% and 100%

CCCc1cc([C@@H](O)[C@@H]2C[C@@H]3CCN2C[C@@H]3CC)c2ccccc2n1
active: growth inhibition [1] 57% | growth inhibition [4] 100%
inactive: inhibition [2] 9% | inhibition [3] 2% | outcome [5] | outcome [6] | outcome [7] | outcome [8]

O=C(NC1CCC(N2CCC3(CC2)C(=O)NCN3c2ccccc2)CC1)c1cc2ccccc2[nH]1 (centres undefined)
inactive: growth inhibition [1] 40% | inhibition [2] -2% | inhibition [3] 1% | outcome [5] | outcome [6] | outcome [7] | outcome [8]
active: growth inhibition [4] 98%

Cc1ccc2c(C3=CCN(CCCCC4(C)C(=O)Nc5c(F)cccc54)CC3)c(C)[nH]c2c1 (centres undefined)
inactive: inhibition [2] 5% | inhibition [3] -4% | outcome [5] | outcome [6] | outcome [7] | outcome [8]
active: growth inhibition [1] 89% | growth inhibition [4] 95%

COC(=O)/C=C/c1ccc(CC(C)NCC(O)c2cccc(Cl)c2)cc1 (centres undefined)
inactive: inhibition [2] 2% | inhibition [3] 5% | outcome [5] | outcome [6] | outcome [7] | outcome [8]
active: growth inhibition [1] 73% | growth inhibition [4] 99%

CC[C@H]1CN2CC[C@H]1C[C@H]2[C@H](O)c1cc(-c2cccc(F)c2)nc2ccc(OC)cc12
inactive: inhibition [2] 34% | inhibition [3] 5% | outcome [5] | outcome [6] | outcome [7] | outcome [8]
active: growth inhibition [1] 97% | growth inhibition [4] 99%

COc1cc(CC(C)NCC(O)c2cccc(C(F)(F)F)c2)ccc1OCc1ccccc1 (centres undefined)
inactive: inhibition [2] 2% | inhibition [3] 2% | outcome [5] | outcome [6] | outcome [7] | outcome [8]
active: growth inhibition [1] 71% | growth inhibition [4] 93%

Cc1[nH]c2cc(F)ccc2c1C1=CCN(CCCCC2(C)C(=O)Nc3c(F)cccc32)CC1 (centres undefined)
inactive: inhibition [2] 15% | inhibition [3] -7% | outcome [5] | outcome [6] | outcome [7] | outcome [8]
active: growth inhibition [1] 89% | growth inhibition [4] 96%

O=C(/C=C/c1ccc(Cl)c(Cl)c1)NC1CCC(CN2CCC(c3c[nH]c4cc(O)ccc34)CC2)CC1 (centres undefined)
active: growth inhibition [1] 98% | growth inhibition [4] 100%
inactive: inhibition [2] 18% | inhibition [3] -10% | outcome [5] | outcome [6] | outcome [7] | outcome [8]

Cc1ccc(C)c(C=CC(=O)NC2CCC(CN3CCC(c4c[nH]c5ccccc45)CC3)CC2)c1 (centres undefined)
active: growth inhibition [1] 55% and 80% | growth inhibition [4] 101% and 102%
inactive: inhibition [2] 38% and 46% | inhibition [3] 3% and 5% | outcome [5] | outcome [6] | outcome [7] | outcome [8]

CC(C)/C(=C(/F)CN1C(=O)C(NC(=O)c2cc3ccccc3[nH]2)C(=O)N(c2ccccc2)c2ccccc21)c1ccccc1 (centres undefined)
active: growth inhibition [1] 82% | growth inhibition [4] 98%
inactive: inhibition [2] 7% | inhibition [3] -2% | outcome [5] | outcome [6] | outcome [7] | outcome [8]

CC[C@H]1CN2CC[C@@H]1C[C@H]2[C@H](O)c1cc(N2CCC(CO)CC2)nc2ccc(OC)cc12
inactive: inhibition [2] 4% | inhibition [3] -1% | outcome [5] | outcome [6] | outcome [7] | outcome [8]
active: growth inhibition [1] 99% | growth inhibition [4] 99%

CCCCCC(C)C(C)c1cc(O)c2c3c(c(=O)oc2c1)CN(Cc1ccccc1)CC3 (centres undefined)
active: growth inhibition [4] 99%
inactive: growth inhibition [1] 47% | inhibition [2] 4% | inhibition [3] -2% | outcome [5] | outcome [6] | outcome [7] | outcome [8]

Cc1c(C(=O)NC2CCC(CN3CCC(c4c[nH]c5ccccc45)CC3)CC2)cnn1-c1c(Cl)cc(Cl)cc1Cl (centres undefined)
inactive: inhibition [3] 4% | outcome [5] | outcome [6] | outcome [7] | outcome [8]
active: growth inhibition [1] 97% | inhibition [2] 53% | growth inhibition [4] 100%

CCCCCCCN1[C@@H]2CC[C@H]1CC(CCOc1ccnc3ccc(OC)cc13)C2 (some centres undefined)
active: growth inhibition [1] 88% | growth inhibition [4] 98%
inactive: inhibition [2] 23% | inhibition [3] -1% | outcome [5] | outcome [6] | outcome [7] | outcome [8]

CN(c1ccnc(Nc2ccc(CS(C)(=O)=O)cc2)n1)C1CCN(Cc2ccccc2)CC1
active: growth inhibition [4] 83%
inactive: growth inhibition [1] 9% | inhibition [2] 10% | inhibition [3] 1% | outcome [5] | outcome [6] | outcome [7] | outcome [8]

O=C(/C=C/c1ccc(Cl)c(Cl)c1)NCCCCCN1[C@@H]2CC[C@H]1CC(c1c[nH]c3ccc(O)cc13)C2 (some centres undefined)
inactive: growth inhibition [1] -1% and 20% | inhibition [2] 26% and 9% | inhibition [3] 2% and -6% | outcome [5] | outcome [6] | outcome [7] | outcome [8]
active: growth inhibition [4] 100% and 91%

CC[C@H]1CN2CC[C@H]1C[C@H]2[C@H](O)c1cc(-c2ccc(C)cc2)nc2ccc(OC)cc12
inactive: inhibition [2] 22% | inhibition [3] 6% | outcome [5] | outcome [6] | outcome [7] | outcome [8]
active: growth inhibition [1] 99% | growth inhibition [4] 99%

COc1cccc(CN2CCC(CCOC(c3ccccc3)c3ccccc3)CC2)c1O
active: growth inhibition [1] 99% | growth inhibition [4] 97%
inactive: inhibition [2] 33% | inhibition [3] 3% | outcome [5] | outcome [6] | outcome [7] | outcome [8]

COc1ccc(C=CC(=O)NC2CCC(CN3CCC(c4c[nH]c5ccccc45)CC3)CC2)cc1 (centres undefined)
active: growth inhibition [1] 60% and 61% | growth inhibition [4] 100%
inactive: inhibition [2] 13% and 30% | inhibition [3] -6% and -7% | outcome [5] | outcome [6] | outcome [7] | outcome [8]

O=C(/C=C/c1c(Cl)cccc1Cl)NC1CCC(CN2CCC(c3c[nH]c4ccccc34)CC2)CC1 (centres undefined)
active: growth inhibition [4] 93% and 100%
54% (active) and 39% (inactive): inhibition [2]
inactive: growth inhibition [1] 42% and 21% | inhibition [3] -4% and 4% | outcome [5] | outcome [6] | outcome [7] | outcome [8]

CC(Cc1ccc(OCCOc2ccccc2)cc1)NCC(O)c1cccc(Cl)c1 (centres undefined)
active: growth inhibition [1] 99% | growth inhibition [4] 99%
inactive: inhibition [2] 12% | inhibition [3] 1% | outcome [5] | outcome [6] | outcome [7] | outcome [8]

COC(=O)c1ccc(CC(C)NCC(O)c2cccc(Cl)c2Cl)cc1 (centres undefined)
inactive: inhibition [2] -1% | inhibition [3] -6% | outcome [5] | outcome [6] | outcome [7] | outcome [8]
active: growth inhibition [1] 98% | growth inhibition [4] 98%

O=C(Nc1cc(C(F)(F)F)cc(C(F)(F)F)c1)NC1CCC(CN2CCC(c3c[nH]c4ccccc34)CC2)CC1 (centres undefined)
active: growth inhibition [1] 72% and 98% | growth inhibition [4] 97% and 101%
19% (inactive) and 58% (active): inhibition [2]
inactive: inhibition [3] 8% and -8% | outcome [5] | outcome [6] | outcome [7] | outcome [8]

COc1ccc(CCNCc2ccc3nc(N)c(C)cc3c2)cc1
active: growth inhibition [4] 100%
inactive: growth inhibition [1] 15% | inhibition [2] -1% | inhibition [3] 3% | outcome [5] | outcome [6] | outcome [7] | outcome [8]

COc1cccc(C2(C)CCN(CCCCNC(=O)c3ccc(NC(=O)c4ccc(Cl)cc4)cc3)CC2)c1
active: growth inhibition [1] 72% | growth inhibition [4] 97%
inactive: inhibition [2] 19% | inhibition [3] 8% | outcome [5] | outcome [6] | outcome [7] | outcome [8]

CN1CC=C(c2c[nH]c3ccc(-c4ccccc4)cc23)CC1
inactive: inhibition [2] 14% | inhibition [3] -1% | outcome [5] | outcome [6] | outcome [7] | outcome [8]
active: growth inhibition [1] 60% | growth inhibition [4] 93%

N#Cc1c(Cl)cccc1Oc1ccc(S(=O)(=O)N2CCC(CN3CCC(c4c[nH]c5ccccc45)CC3)CC2)cc1
active: growth inhibition [1] 67% | growth inhibition [4] 100%
inactive: inhibition [2] 36% | inhibition [3] 4% | outcome [5] | outcome [6] | outcome [7] | outcome [8]

CC[C@H]1CN2CCc3cc(OC)c(OC)cc3[C@@H]2C[C@@H]1C[C@H]1NCCc2c1cc(OC)c(O)c2Cl
inactive: inhibition [3] 2% | outcome [5] | outcome [6] | outcome [7] | outcome [8]
active: growth inhibition [1] 101% | inhibition [2] 51% | growth inhibition [4] 100%

Oc1ccc(CN2CCN(CCOC(c3ccc(F)cc3)c3ccc(F)cc3)CC2)cc1Cl
active: growth inhibition [1] 87% | growth inhibition [4] 96%
inactive: inhibition [2] 19% | inhibition [3] -4% | outcome [5] | outcome [6] | outcome [7] | outcome [8]

CC[C@H]1CN2CC[C@H]1C[C@H]2[C@H](O)c1cc(N2CCC3CCCCC3C2)nc2ccc(OC)cc12 (some centres undefined)
inactive: inhibition [3] -4% | outcome [5] | outcome [6] | outcome [7] | outcome [8]
active: growth inhibition [1] 99% | inhibition [2] 50% | growth inhibition [4] 100%

O=C(NC1CCC(CN2CCC(c3c[nH]c4ccccc34)CC2)CC1)c1cn(Cc2ccccc2)c2ccccc12 (centres undefined)
active: inhibition [2] 84% | growth inhibition [4] 91%
inactive: growth inhibition [1] 48% | inhibition [3] -3% | outcome [5] | outcome [6] | outcome [7] | outcome [8]

O=C(c1cc(C(F)(F)F)cc(C(F)(F)F)c1)N1CC[C@H](CCN2CCC3(CC2)C(=O)NCN3c2ccccc2)C[C@H]1Cc1ccc(Cl)c(Cl)c1
inactive: inhibition [2] 19% | inhibition [3] -4% | outcome [5] | outcome [6] | outcome [7] | outcome [8]
active: growth inhibition [1] 77% | growth inhibition [4] 100%
